# Bioassay records deposited in PubChem by several laboratories.
# H9c2 protect: myocardial damage modulation in H9c2 cells. protection from H2O2 cell death, % at 20 µM. H9c2 cardiomyocytes, H2O2 injury protection, ATPLite, 2 h. 0.63% of 360,000 active;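 active = compounds giving at least 50% protection of heart cells from peroxide-induced death in the single-dose screen, raw or plate-pattern-corrected value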;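 note: 0% = DMSO wells with peroxide and 100% = DMSO wells without peroxide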
# aDG glyco act: increases alpha dystroglycan glycosylation | Pro5-aDG cells, alpha-DG glycosylation AlphaScreen (IIH6); 0% Pro5, 100% B10-LARGE cell signal | activation, % at 10 µM | 0.22% of 360,000 active;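 active = activation of at least 8% versus controls, or a plate z-score of at least 8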;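 note: Pro5 are CHO cells carrying HIG-tagged alpha-DG that lacks glycosylation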
# Yeast superoxide: lowers age-related superoxide in aged yeast cells | S. cerevisiae aged cells, superoxide DHE fluorescence; active compounds read low | superoxide response (% of plate mean), % at 10 µM | 0.18% of 330,000 active;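 active = superoxide response under a set limit, about three screen SD below normal, cut at about 65% in these data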;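 note: yeast aged for seven days with compound at 30 °C before DHE staining; 100% = average MFI of all compound-treated wells on the plate with controls excluded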
# SUMO Mot1 rescue: SUMOylation pathway inhibition by Mot1-301 growth rescue; S. cerevisiae Mot1-301 growth rescue, ATP luminescence, 38.5C; percent above DMSO median, 100 means doubled; growth rescue, % at 18.8 µM; AID 2716; 1% of 320,000 active;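 active = every valid replicate shows activation above 250% relative to neutral control wells; inactive = the rest, any valid replicate at or below 250%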;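 note: OY570 slx delta 5 strain wells were the positive control but not used for scaling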
# MPTP block: blocks calcium-induced mitochondrial swelling; 1.4% of 360,000 active; isolated mouse mitochondria, Ca2+ swelling absorbance, 30 min; inhibition, % at 10 µM;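 active = inhibition of 50% or more, scaled per plate between neutral and stimulator controls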;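 note: 0% = DMSO wells given calcium and 100% = 1 mM EGTA wells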
# FAS-TE inh: blocks the thioesterase domain of human fatty acid synthase; P49327; recombinant FAS-TE, OMFH fluorogenic substrate, fluorescence endpoint; inhibition, % at 15 µM; 0.67% of 360,000 active; AID 602261;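 active = compounds whose normalised, plate-corrected inhibition of enzyme fluorescence in the single-dose primary screen is 50% or more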;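 note: 0% = DMSO with enzyme and 100% = substrate without enzyme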
# Target sequence (P49327 whole entry, looked up, the tested form may be a part): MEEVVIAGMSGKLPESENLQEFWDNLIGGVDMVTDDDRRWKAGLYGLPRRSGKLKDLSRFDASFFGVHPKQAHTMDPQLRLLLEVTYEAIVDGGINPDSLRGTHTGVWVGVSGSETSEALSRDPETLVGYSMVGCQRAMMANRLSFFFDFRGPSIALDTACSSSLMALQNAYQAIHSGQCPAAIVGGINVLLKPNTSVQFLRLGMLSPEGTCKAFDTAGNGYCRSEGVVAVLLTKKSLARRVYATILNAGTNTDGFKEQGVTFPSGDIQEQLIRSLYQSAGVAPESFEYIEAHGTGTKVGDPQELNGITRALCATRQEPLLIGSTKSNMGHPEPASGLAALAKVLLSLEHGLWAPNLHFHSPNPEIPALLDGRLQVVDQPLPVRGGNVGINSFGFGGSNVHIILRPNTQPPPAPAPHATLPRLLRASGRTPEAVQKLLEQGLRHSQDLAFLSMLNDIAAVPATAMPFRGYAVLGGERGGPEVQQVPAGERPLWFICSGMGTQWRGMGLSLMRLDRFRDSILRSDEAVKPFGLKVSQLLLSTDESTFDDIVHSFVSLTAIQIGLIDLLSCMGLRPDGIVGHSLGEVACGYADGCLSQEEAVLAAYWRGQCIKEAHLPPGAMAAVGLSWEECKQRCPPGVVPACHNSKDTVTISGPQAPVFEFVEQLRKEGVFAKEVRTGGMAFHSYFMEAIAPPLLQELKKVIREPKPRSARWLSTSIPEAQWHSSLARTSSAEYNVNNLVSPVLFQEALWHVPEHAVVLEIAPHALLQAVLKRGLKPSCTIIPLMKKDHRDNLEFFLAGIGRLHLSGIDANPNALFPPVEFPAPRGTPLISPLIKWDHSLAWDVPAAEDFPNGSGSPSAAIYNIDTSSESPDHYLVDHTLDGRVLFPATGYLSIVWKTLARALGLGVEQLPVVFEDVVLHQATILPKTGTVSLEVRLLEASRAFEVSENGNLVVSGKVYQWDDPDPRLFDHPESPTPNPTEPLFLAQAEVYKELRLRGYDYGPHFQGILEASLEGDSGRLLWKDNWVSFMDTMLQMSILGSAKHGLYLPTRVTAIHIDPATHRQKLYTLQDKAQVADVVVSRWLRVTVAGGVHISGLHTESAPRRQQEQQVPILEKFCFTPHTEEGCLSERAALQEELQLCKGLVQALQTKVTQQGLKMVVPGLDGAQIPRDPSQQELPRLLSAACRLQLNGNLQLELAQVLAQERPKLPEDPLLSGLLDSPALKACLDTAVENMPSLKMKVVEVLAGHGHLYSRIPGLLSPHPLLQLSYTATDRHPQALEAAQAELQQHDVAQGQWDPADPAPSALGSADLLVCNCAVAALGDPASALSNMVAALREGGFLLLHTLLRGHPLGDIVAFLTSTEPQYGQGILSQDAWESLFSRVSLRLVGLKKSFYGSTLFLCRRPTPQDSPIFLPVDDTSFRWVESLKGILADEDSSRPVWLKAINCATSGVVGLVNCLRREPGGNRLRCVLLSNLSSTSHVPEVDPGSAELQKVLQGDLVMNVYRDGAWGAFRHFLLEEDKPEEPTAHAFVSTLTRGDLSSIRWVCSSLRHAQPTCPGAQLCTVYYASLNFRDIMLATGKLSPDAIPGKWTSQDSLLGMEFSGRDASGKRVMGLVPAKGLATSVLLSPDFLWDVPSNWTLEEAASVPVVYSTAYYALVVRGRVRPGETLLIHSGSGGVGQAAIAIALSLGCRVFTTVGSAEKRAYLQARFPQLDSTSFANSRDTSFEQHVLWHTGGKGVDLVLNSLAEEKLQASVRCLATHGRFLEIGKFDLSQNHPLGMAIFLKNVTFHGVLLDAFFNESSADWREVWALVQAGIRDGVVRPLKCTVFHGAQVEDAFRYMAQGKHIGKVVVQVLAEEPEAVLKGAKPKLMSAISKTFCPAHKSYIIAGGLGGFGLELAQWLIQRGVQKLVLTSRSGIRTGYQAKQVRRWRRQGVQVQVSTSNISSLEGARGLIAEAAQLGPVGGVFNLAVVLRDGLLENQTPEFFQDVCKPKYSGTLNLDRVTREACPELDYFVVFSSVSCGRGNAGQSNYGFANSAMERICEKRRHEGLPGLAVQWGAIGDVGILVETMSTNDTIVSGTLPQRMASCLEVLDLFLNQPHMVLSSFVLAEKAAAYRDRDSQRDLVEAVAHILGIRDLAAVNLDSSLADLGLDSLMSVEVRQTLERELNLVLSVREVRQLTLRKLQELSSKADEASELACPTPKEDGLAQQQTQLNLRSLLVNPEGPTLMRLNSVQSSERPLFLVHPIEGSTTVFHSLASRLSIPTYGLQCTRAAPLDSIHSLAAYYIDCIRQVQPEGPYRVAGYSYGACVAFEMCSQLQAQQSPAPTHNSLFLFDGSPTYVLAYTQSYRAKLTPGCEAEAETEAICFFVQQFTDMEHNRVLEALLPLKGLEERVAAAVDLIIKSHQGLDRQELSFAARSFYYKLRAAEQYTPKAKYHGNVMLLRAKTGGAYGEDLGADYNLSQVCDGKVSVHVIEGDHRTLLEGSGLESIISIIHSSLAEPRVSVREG
# FAS-TE conf: confirmation of human fatty acid synthase thioesterase inhibitors | inhibition, % at 15 µM | 45% of 2,300 active | AID 624325 | recombinant FAS-TE, OMFH fluorogenic substrate, fluorescence | shares compounds with FAS-TE inh;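 active = compounds inhibiting the enzyme by at least 50% at 15 µM in any one of the replicates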;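 note: 0% = enzyme with DMSO only and 100% = wells lacking enzyme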
# The depositor's hits bear a star; i = inactive; . = no result shown. The list is not random: actives were taken first. Their share in the collection is about 3.8%.
SMILES,H9c2 protect,aDG glyco act,Yeast superoxide,SUMO Mot1 rescue,MPTP block,FAS-TE inh,FAS-TE conf
COc1cccc(OC)c1C(=O)NC(=O)NNc1cc(C(F)(F)F)cc(C)n1,1,0,112,5,-1,-5,.
Cc1cc(N2CCOCC2)nc2ccc(NC(=O)CCC(=O)N3CCC(C)CC3)cc12,5,0,101,-29,3,-4,.
CCOC(=O)C1CCN(C(=O)c2ccc3c(=O)n4nc(Nc5ccccc5OC)sc4nc3c2)CC1,71*,0,.,.,0,54*,59*
COc1ccc(CC(=O)N(C)Cc2ccc(C(C)(C)C)cc2)cc1S(=O)(=O)N1CCOCC1,-3,0,107,3,0,80*,82*
CCOCCCn1c(=NC(=O)c2cccs2)c(C#N)cc2c(=O)n3cccc(C)c3nc21,44,0,130,-5,4,55*,10
Cc1ccc(COC(=O)CCc2nc3ccccc3c(=O)[nH]2)cc1,31,0,98,0,1,-10,.
COc1ccc(NC(=O)CN(c2ccc([N+](=O)[O-])cc2)S(=O)(=O)c2ccccc2)cc1,9,0,98,27,7,64*,74*
O=C(Nc1nc(-c2cccc([N+](=O)[O-])c2)cs1)C(c1ccccc1)c1ccccc1,-18,0,98,.,4,52*,12
COc1ccc(-c2cc(C(=O)Nc3cc(S(=O)(=O)N4CCOCC4)ccc3N3CCOCC3)c3ccccc3n2)cc1,34,-1,113,-5,1,82*,28
Cc1ccc([N+](=O)[O-])cc1NC(=S)NCCc1ccccc1,-14,2,103,-9,16,56*,71*
CCOC1=C2[C@H](c3ccc(CC)cc3)N(S(=O)(=O)c3ccc(C)cc3)C[C@H]2C(C#N)(C#N)C(C#N)(C#N)C1,12,0,.,.,-11,80*,11
O=C1CC(N2CCN(c3ccc(S(=O)(=O)N4CCOCC4)cc3)CC2)C(=O)N1Cc1ccccc1 (stereo not given),-21,0,101,-1,0,56*,65*
Cc1cc(OCC(=O)NCCCN2CCOCC2)c2c(C)c(C)c(=O)oc2c1,-1,0,92,1,0,-2,.
CSC[C@H]1CN(Cc2cccnc2)C(=O)[C@@H]1CC(=O)Nc1ccc(Br)cc1,-3,0,.,.,-1,-1,.
Cc1ccc(S(=O)(=O)N2C[C@H]3[C@H]4C(=O)N(c5ccccc5)C(=O)[C@H]4CC(=O)[C@H]3[C@@H]2c2ccccc2)cc1,0,0,.,.,1,5,.
COc1ccc(NC(=O)CN(C)S(=O)(=O)c2cnc[nH]2)cc1Cl,2,0,88,-3,-2,-10,.
N#C/C(=C\c1ccc(OCCN2CCOCC2)cc1)C(=O)Nc1ccc(S(N)(=O)=O)cc1,20,0,92,-7,0,-4,.
Cc1sc(N2CCN(S(=O)(=O)c3ccc4c(c3)NC(=O)CO4)CC2)nc1-c1ccccc1,-5,0,123,-23,1,70*,68*
CSc1ccccc1NC(=O)CN(C)C(=O)C1CC(=O)N(C(C)c2ccccc2)C1 (stereo not given),1,0,85,-7,-1,-2,.
COc1ccc2cc(C3CC(c4ccco4)=NN3S(=O)(=O)c3ccccc3)c(Cl)nc2c1 (stereo not given),17,0,54*,6,0,71*,27
CS(=O)(=O)N(CC(O)Cn1c2ccccc2c2ccccc21)c1ccccc1 (stereo not given),-10,0,114,10,1,10,.
CCN1C(=O)[C@H]2[C@@H](c3ccc(-c4cccc(Cl)c4)c(OC)c3)N[C@@](CC(C)C)(C(=O)OC)[C@H]2C1=O,-10,0,.,-10,2,44,.
CCN(CC(=O)Nc1c(F)cccc1F)C(=O)C1CCN(S(=O)(=O)c2ccccc2C(=O)OC)CC1,4,0,.,.,0,-6,.
CCOC1=C2CN(S(=O)(=O)c3ccc(C)cc3)[C@@H](c3ccc(CC)cc3)C[C@H]2[C@H]2C(=O)N(c3ccccc3)C(=O)[C@H]2C1,2,0,.,.,0,72*,31
COC(=O)[C@@]1(C(C)C)N=C(c2cc(OC)c(OC)c(OC)c2)[C@]2(O1)C(=O)N(Cc1ccc(OC)cc1)c1ccc(Br)cc12,.,0,.,.,-1,53*,14
SMILES,H9c2 protect,aDG glyco act,Yeast superoxide,SUMO Mot1 rescue,MPTP block,FAS-TE inh,FAS-TE conf
O=C(N/N=C/c1ccc(Br)o1)/C(=C/c1ccc([N+](=O)[O-])cc1)NC(=O)c1ccccc1,1,0,98,11,1,58*,32*
CC(NC(=O)Nc1ccc(Cl)cc1)c1ccccc1 (stereo not given),-5,0,100,i,30,6,.
Cc1cccc(C)c1NC(=O)C1(C)CSCC(=O)N1CC(F)(F)F (stereo not given),.,0,.,.,-1,.,.
Cc1nn(CCC(=O)NNC(=S)Nc2ccc(Cl)cc2)c(C)c1[N+](=O)[O-],3,1,94,44,23,3,.
Cn1ncc2c(Nc3ccc(Br)cc3)nc(Nc3ccc(Br)cc3)nc21,-4,1,102,26,0,50*,32
CC1=CN(S(=O)(=O)c2ccc(C)cc2)C[C@@H]2c3ccccc3N(S(=O)(=O)c3ccc(C)cc3)[C@H]12,5,0,103,.,0,30,.
CCn1cc(C(=O)NC(C)CCc2ccccc2)c(=O)c2cc(S(=O)(=O)N(C)C)ccc21 (stereo not given),-2,0,88,-9,-1,63*,28
O=C(O)c1ccc(/C=N/Nc2ccc(C(F)(F)F)cn2)cc1,6,0,.,.,-1,-3,.
CNC(=S)N(Cc1cccs1)Cc1cc2cc(OC)ccc2[nH]c1=O,2,0,110,-11,0,-1,.
Cc1ccc(NC(=S)NC(=O)c2cncc(Br)c2)cc1Cl,-4,0,96,13,18,-5,.
CN(CCc1ccccc1)C(=O)c1ccc(NC(=O)Cc2ccc(NC(=O)C3CCCN(S(=O)(=O)c4cccc([N+](=O)[O-])c4)C3)cc2)cc1 (stereo not given),-11,0,.,.,1,72*,22
Cc1ccc(C)c(N2CCN(C(=O)CCC(=O)N3CCOc4ccc(Cl)cc43)CC2)c1,-6,1,90,10,0,29,.
COc1ccc(S(=O)(=O)Nc2ccc3c(c2)C(=O)N([C@H](C)CO)C[C@H](C)[C@@H](CN(C)C(=O)Nc2ccc(C(F)(F)F)cc2)OCCCC[C@H](C)O3)cc1,-8,1,.,.,1,63*,23
COC(=O)C1=C(C(=O)OC)[C@]2([C@H]3CC=CCN[C@@H](Cc4ccccc4)C(=O)N3Cc3ccccc3)C=C[C@H]1O2,-6,0,.,.,0,54*,13
